High-throughput results deposited in PubChem by National Center for Advancing Translational Sciences (NCATS).
A selection: hits, their analogues and other compounds. The true share with any hit is near 3.3%.
Sm TGR block: blocks Schistosoma mansoni thioredoxin glutathione reductase | purified TGR, DTNB reduction, TNB absorbance 405 nm | Q962Y6 | hit rate 3% among 360,000 | Potency, µM (series often up to 114 µM), without a hit: at the highest dose activity change, negative = inhibition, most hits filed as inhibitors | AID 485364; note: nearly all actives have a fitted effect of over 60% in size
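First, TGR (20 nM dispensed) and NADPH were mixed with compound. Second, a 15 min room-temperature incubation followed. Third, further NADPH and then DTNB were added to start the reaction. Finally, TNB absorbance was monitored kinetically.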
AmpC inh detg: blocks E. coli AmpC beta-lactamase in detergent assay. AmpC hydrolysis of nitrocefin, absorbance 480 nm, 0.01% Triton. Potency, µM (highest dose often 114 µM), without a hit: top-dose activity change, negative = inhibition, most hits filed as inhibitors. hit rate 0.041% among 370,000. AID 485294;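 note: 0% = no-compound wells and -100% = no-enzyme wells; nearly all actives have a fitted effect of over 25% in size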
Target sequence (P00811 whole entry, looked up): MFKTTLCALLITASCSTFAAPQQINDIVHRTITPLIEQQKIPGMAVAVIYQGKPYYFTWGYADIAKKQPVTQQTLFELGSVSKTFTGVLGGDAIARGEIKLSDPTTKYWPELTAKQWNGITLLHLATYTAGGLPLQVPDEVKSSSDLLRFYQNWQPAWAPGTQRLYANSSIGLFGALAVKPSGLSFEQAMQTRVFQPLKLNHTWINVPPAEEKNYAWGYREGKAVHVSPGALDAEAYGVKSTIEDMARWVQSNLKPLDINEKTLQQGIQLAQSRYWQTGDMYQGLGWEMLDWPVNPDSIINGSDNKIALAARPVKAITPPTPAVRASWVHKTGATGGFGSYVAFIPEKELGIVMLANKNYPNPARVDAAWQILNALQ
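AmpC (5.3 nM in the dispensed reagent) in 20 mM phosphate pH 7.0 with 0.01% (detergent screen) or 0.0001% Triton X-100 was preincubated with compounds for 15 min at room temperature. Nitrocefin was then added from an 800 uM solution, and hydrolysis was followed at 480 nm.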
AmpC no deterg: AmpC beta-lactamase inhibition without detergent; P00811; AmpC nitrocefin hydrolysis, absorbance 480 nm, 0.0001% Triton; Potency, µM (doses to about 57.1 µM), for inactives: at the top dose activity change, negative = inhibition, most hits filed as inhibitors; hit rate 0.52% among 330,000; AID 485341;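 note: plate controls were no compound for no effect and no enzyme for full effect; nearly all actives have a fitted effect of over 20% in size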
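20 mM phosphate pH 7.0 + 0.01% (detergent screen) or 0.0001% Triton X-100; 5.3 nM AmpC reagent; cpd preinc 15 min RT; nitrocefin (800 uM stock) to start; A480 q20 s × 4 min; Activity was normalised to no-enzyme and no-compound control wells.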
The depositor's hits bear a star; ? = inconclusive; / = no result given; ! = a repeat was not active; [ ] = another dose, or the depositor's remark. Calls come from the whole dose curve; as a rule, active = well fitted curve in the direction sought with a large enough effect; inconclusive = small, poorly fitted or top-dose-only effect, or another doubt; inactive = no such curve, though single readings can be large; an effect the other way counts as inactive or inconclusive. Unless noted, % is set by controls: 0 for no effect and ±100 for the full control effect; potency is the fitted concentration of half-maximal effect.

SMILES | Sm TGR block | AmpC inh detg | AmpC no deterg
CCOc1ccc(S(=O)(=O)Nc2cc3c(C(=O)OCc4ccccc4)c(C)oc3c3ccccc23)cc1 | -27.3% | 0.8% | /
O=C(NC(Cc1ccccc1)C(=O)O)/C(=C/c1ccc(Br)cc1)NC(=O)c1ccc(Br)o1 (stereo unspecified) | ? | -0.3% | -30.6%
COc1ccccc1N(CC(=O)Nc1ccccc1F)S(C)(=O)=O | 12.1% | 14.9% | /
CC(=O)OCCCNc1cc(SCc2ccco2)c2nonc2c1[N+](=O)[O-] | 7.08µM* | -8.6% | -17.8%
CN(Cc1c(C(=O)N/N=C/c2ccc(O)cc2)nnn1-c1nonc1N)c1ccccc1 | 5.2% | 4.2% | -24.4%
O=C1NC(=S)NC(=O)C1=Cc1ccc(OCC(=O)N2CCCC2)cc1 | 10µM* | 6.9% | -29.1%
CSc1ncc(Cl)c(C(=O)N(Cc2ccc(C(C)C)cc2)C2CCS(=O)(=O)C2)n1 (stereo unspecified) | 0.9% | -6.0% | /
CCC1CCCCN1C(=O)CSc1nnc(-c2ccc(Cl)cc2)o1 (stereo unspecified) | -24.7% | ? | -19.9%
O=C(CN1CCCCCCC1)N/N=C/c1ccc([N+](=O)[O-])o1 | 14.1µM* | 0.1% | -35.0%
CCOc1cc(C2CC(=O)N3CN(C4CCCCC4)CSC3=C2C#N)ccc1O (stereo unspecified) | 10µM* | ? | ?
COc1cc(/C=C(/C(=O)c2cccs2)c2nc3ccccc3[nH]2)cc(OC)c1O | 35.5µM* | ? | -7.9%
O=C(CN1CCN(Cc2ccccc2)CC1)Nc1ccc(Cl)cn1 | -33.4% | 0.0% | 15.4%
COC(=O)c1c(N2C(=O)CC(Sc3ncccc3C(=O)O)C2=O)sc(C)c1C (stereo unspecified) | 20µM* | -7.0% | 11.5%
O=C(CS(=O)c1ccc(F)cc1)N1CCOCC1 (stereo unspecified) | 13.1% | 4.0% | -20.1%
O=C(NCC(c1ccco1)N1CCc2ccccc2C1)c1cccc([N+](=O)[O-])c1 (stereo unspecified) | 39.8µM* | ? | -30.9%
COc1ccc(CCNC(=O)C/C(C)=N/NC(=O)COc2ccc(C)cc2Br)cc1OC | 16.6% | 1.9% | 148.4%
NC(=O)c1nsc(C(=O)N(c2cccc(F)c2)C(C(=O)NC2CCCC2)c2ccc(O)cc2)c1N (stereo unspecified) | -22.0% | 4.3% | -27.7%
COc1cc2[nH]c(Cl)c([N+](=O)[O-])c2cc1OC | 2µM* | -6.0% | -4.0%
C#CCOCCOCCOCCNc1nc(N2CCN(C(=O)[C@H](CCC(=O)O)n3cc(C(N)CC(C)C)nn3)CC2)nc(N2CCN(C(=O)[C@H](Cc3ccc(O)cc3)n3cc(C(N)[C@H](C)CC)nn3)CC2)n1 (stereo partly specified) | 39.8µM* | -4.6% | 176.3%
CS(=O)(=O)c1ccc(Cl)c(NC(=O)CSc2nncn2-c2ccccc2)c1 | 5.7% | -0.8% | 0.4%
C/C=C\C(=O)Nc1cccc(C2=NOC3(C2)C[C@@H](C(N)=O)N(C(=O)C2(C)CC2)C3)c1 (stereo partly specified) | -0.7% | 0.4% | 10.2%
Cc1ccc(S(=O)(=O)C(CNS(=O)(=O)c2cc(F)ccc2F)c2cccs2)cc1 (stereo unspecified) | ? | -6.6% | /
CCOC(=S)SCC(=O)Nc1nccs1 | 7.4% | -4.7% | -12.2%
COc1ccc(CNC(=O)C2CCN(S(=O)(=O)N3CCCCC3)CC2)cc1 | -0.2% | -12.2% | 0.6%
Cn1c2cc(Br)sc2c2cnn(Cc3ccc(F)cc3)c(=O)c21 | 0.5% | -10.3% | -11.1%
SMILES | Sm TGR block | AmpC inh detg | AmpC no deterg
Cc1ccc(OCC(=O)Nc2nnc(S(=O)(=O)N3c4ccccc4CC3C)s2)cc1 (stereo unspecified) | 10.4% | 11.2% | /
COc1ccccc1N=CC1=C(O)CC(c2ccccc2)CC1=O (stereo unspecified) | -0.3% | -12.5% | -34.6%
COc1ccc(C(C)=O)cc1COC(=O)CSC(C)C(=O)Nc1cc(C)on1 (stereo unspecified) | ? | 0.0% | -13.8%
COc1cccc(Nc2nc(-c3ccccc3)c3cc(C)ccc3n2)c1 | 14.4% | 14.9% | /
COc1cc2c(cc1NC(=O)Nc1ccc(C)cc1)oc1ccccc12 | -1.2% | -0.7% | -43.1%
Cn1c(SCC(=O)NCC2CCCO2)nc2scc(-c3ccccc3)c2c1=O (stereo unspecified) | -2.5% | 2.6% | 46.1%
COc1cc(/C=C2\N=C3CCCCCN3C2=O)ccc1O | 56.2µM* | -9.5% | -14.6%
CC(=O)NC(c1cccs1)c1cc(F)c2cccnc2c1O (stereo unspecified) | 50.1µM*! | -1.1% | -3.2%
COC(=O)C1=C(C)NC(=O)/C1=C\c1cc(C)n(-c2cccc(C)c2)c1C | 25.1µM* | -3.2% | 46.7%
O=C(NC1CCSc2ccccc21)c1cc(S(=O)(=O)N2CCOCC2)ccc1F (stereo unspecified) | -21.3% | 3.0% | 46.6%
Clc1cccc(-c2nc3ccccn3c2Nc2ccc3c(c2)OCCO3)c1 | -0.3% | -0.4% | /
COc1ccc(OCC(=O)N(C)Cc2ccccc2)cc1 | 1.4% | -9.7% | 0.4%
Cc1[nH]c2ccc(Cl)cc2c(=O)c1CN1CCCC1 | 28.2µM* | ? | 22.8%
O=C(CC1C(=O)NCCN1C1CCCC1)NCc1cccc(OC(F)(F)F)c1 (stereo unspecified) | -4.0% | -13.4% | 2.1%
O=C(NC(=S)Nc1ccc(S(=O)(=O)NC2CCCCC2)cc1)c1cccs1 | 50.1µM* | 9.6% | -20.6%
Cc1ccc(C(=O)CSc2nnc(-c3ccco3)n2CC2CCCO2)cc1 (stereo unspecified) | 20µM* | 4.6% | ?
Cc1cccc(NC(=O)CN2C(=O)N/C(=C/c3cc(C)n(-c4ccncc4)c3C)C2=O)c1 | 2.2% | -5.0% | -0.4%
O=C(NNc1ncnc2c1cnn2-c1ccccc1)c1cccc(Cl)c1 | -2.1% | 5.8% | /
O=S(=O)(c1ccc(F)cc1)N1CN(Cc2ccco2)c2nc3ccccc3nc21 | ? | -5.3% | -37.2%
O=C(/C=C/c1ccco1)Nc1nc(-c2ccc(F)c(F)c2)cs1 | 39.8µM* | 3.5% | -44.5%
c1ccc(C2=Nc3ccccc3OC2)cc1 | 50.1µM* | -0.8% | -5.0%
Cc1cc2nc(-c3cccnc3SCC(=O)NCc3ccco3)[nH]c2cc1C | 17.8µM* | ? | -24.7%
O=C1c2cccc3c(O)ccc(c23)C(=O)N1Cc1ccco1 | 6.31µM* | 1.2% | -33.7%
COc1ccc(CCNC(=O)C(=O)NCC(c2cccs2)S(=O)(=O)c2ccccc2)cc1 (stereo unspecified) | -15.2% | 0.1% | /
COc1ccc(CN(CC(=O)NCc2ccco2)C(=O)CNS(=O)(=O)c2ccc(C)cc2)cc1 | -5.0% | -11.6% | -13.3%
SMILES | Sm TGR block | AmpC inh detg | AmpC no deterg
S=C(NCC1CCCO1)N1CCN(c2ccccc2)CC1 (stereo unspecified) | -2.2% | 4.2% | -12.3%
CC1CCCCC1N(C)C1CCN(C(=O)CNC(=O)/C=C/c2cccc(Cl)c2)CC1 (stereo unspecified) | 35.5µM* | 1.5% | 6.9%
COc1ccc(Nc2ncc(C(=O)N3CCN(c4cccc(Cl)c4)CC3)c3ccccc23)cc1 | -9.8% | 2.8% | /
COc1ccc(CC(=O)NNC(=S)NCC2CC2)cc1OC | 1.0% | -5.3% | -9.2%
O=C(COC(=O)/C=C/c1ccc([N+](=O)[O-])cc1)Nc1ccc2[nH]c(=O)[nH]c2c1 | -20.3% | 0.0% | -14.3%
Cn1ncc2c(NNC(=O)C3CCCCC3)ncnc21 | 10.1% | 4.8% | -6.9%
O=[N+]([O-])c1cc(Cl)c(Cl)cc1Cl | 0.0% | 1.2% | -16.1%
COc1cc(C(=O)NNC(=O)c2cccn2C)cc(OC)c1OC | 2.6% | -3.7% | -16.0%
Cc1ccccc1C(=O)NC(NC(=S)Nc1ccc(S(N)(=O)=O)cc1)C(Cl)(Cl)Cl (stereo unspecified) | -11.7% | -13.7% | 20µM*
CCCCCC(=O)Nc1cccc(C2=NOC3(C2)C[C@H](C(N)=O)N(C(=O)[C@H]2CCC(=O)N2)C3)c1 (stereo partly specified) | -0.5% | -0.9% | 2.8%
